Reference: PubChem BioAssay AID1159580 (chemical genetic matrix, 2015)
Hit rate of the full screen: of about 5,500 compounds, about 2,000 (36%) were called active. Roughly 18% stayed inconclusive and do not appear here. Cut-off read from the data, not from the text of the source: active = normalized growth mostly below about 0.91 (no sharp cut-off); inconclusive = no clear call, values can overlap the other calls; inactive = mostly above about 0.92. The list shows a part of the results.

Assay: chemical genetic growth profiling, strain panel (AID 1159580);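 note: tested at 20 µM; growth read once vehicle control cultures reached saturation at 30 °C; 1 = growth at the plate median or of vehicle wells; lower values mean less growth of the strain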
Conditions: S. cerevisiae deletion strains, growth OD

Measured: normalized growth

C/C=C(/C)C(=O)O[C@@H]1Cc2c(ccc3ccc(=O)oc23)OC1(C)C
inactive: locus YBR021W, strain FUR4, hits give low values 1.08 | locus YBR229C, strain ROT2, hits give low values 0.984 | locus YCL029C, strain bik1, hits give low values 1.01 | locus YDL035C, strain GPR1, hits give low values 0.974 | locus YDL074C, strain BRE1, hits give low values 0.976 | locus YDL101C, strain DUN1, hits give low values 1.01 | locus YDL134C, strain PPH21, hits give low values 0.947 | locus YDL185W, strain tfp1, hits give low values 1.01 | locus YDL192W, strain arf1, hits give low values 0.977 | locus YDR101C, strain arx1, hits give low values 1.03 | locus YDR150W, strain NUM1, hits give low values 0.934 | locus YDR162C, strain NBP2, hits give low values 0.927 | locus YDR318W, strain mcm21, hits give low values 0.962 | locus YDR388W, hits give low values 0.996 | locus YDR502C, strain sam2, hits give low values 1.03 | locus YEL061C, strain CIN8, hits give low values 0.95 | locus YER110C, hits give low values 1 | locus YER155C, strain BEM2, hits give low values 1 | locus YER167W, strain BCK2, hits give low values 0.978 | locus YGL078C, strain dbp3, hits give low values 0.991 | locus YGL086W, strain mad1, hits give low values 1.02 | locus YGL248W, strain PDE1, hits give low values 0.966 | locus YGR078C, strain PAC10, hits give low values 0.987 | locus YGR135W, strain pre9, hits give low values 0.97 | locus YGR252W, strain gcn5, hits give low values 1.05 | locus YHR030C, strain SLT2, hits give low values 0.992 | locus YHR079C, strain IRE1 (second series), hits give low values 0.987 | locus YHR094C, strain hxt1, hits give low values 0.989 | locus YHR129C, strain ARP1, hits give low values 0.973 | locus YHR200W, strain rpn10, hits give low values 1.01 | locus YIL066C, strain RNR3, hits give low values 0.979 | locus YIL073C, strain SPO22, hits give low values 0.96 | locus YIL125W, strain kgd1, hits give low values 1 | locus YIR030C, strain dcg1, hits give low values 0.989 | locus YJL095W, strain BCK1, hits give low values 0.937 | locus YJL134W, strain LCB3, hits give low values 0.985 | locus YJL168C, strain set2, hits give low values 1 | locus YJL187C, strain SWE1 (second series), hits give low values 0.984 | locus YJR043C, strain POL32, hits give low values 1.01 | locus YJR075W, strain HOC1, hits give low values 0.99 | locus YKL009W, strain mrt4, hits give low values 0.987 | locus YKL068W, hits give low values 0.983 | locus YKL085W, strain MDH1 (second series), hits give low values 0.978 | locus YKL085W, strain MDH1, hits give low values 0.978 | locus YKL190W, strain CNB1, hits give low values 0.935 | locus YKR001C, strain vps1, hits give low values 0.998 | locus YLR039C, strain RIC1, hits give low values 0.792 | locus YLR058C, strain SHM2, hits give low values 0.97 | locus YLR102C, strain apc9, hits give low values 0.99 | locus YLR262C, strain YPT6, hits give low values 0.761 | locus YLR268W, strain sec22, hits give low values 1 | locus YLR330W, strain CHS5, hits give low values 0.989 | locus YLR342W, strain FKS1 (second series), hits give low values 0.987 | locus YLR371W, strain rom2, hits give low values 1 | locus YLR418C, strain cdc73, hits give low values 1.06 | locus YML016C, strain PPZ1, hits give low values 0.987 | locus YML032C, strain rad52, hits give low values 0.969 | locus YML124C, strain tub3, hits give low values 0.982 | locus YMR078C, strain ctf18, hits give low values 0.985 | locus YMR223W, strain ubp8, hits give low values 0.974 | locus YMR307W, strain GAS1, hits give low values 0.716 | locus YNL067W, strain RPL9B, hits give low values 0.951 | locus YNL153C, strain GIM3, hits give low values 0.996 | locus YNL233W, strain BNI4, hits give low values 1 | locus YNL250W, strain rad50, hits give low values 0.981 | locus YNL271C, strain bni1, hits give low values 0.989 | locus YNL298W, strain CLA4, hits give low values 0.984 | locus YNL307C, strain MCK1, hits give low values 1 | locus YNR052C, strain pop2, hits give low values 0.915 | locus YOL012C, strain htz1 0.999 | locus YOL147C, strain pex11, hits give low values 0.99 | locus YOR061W, strain CKA2, hits give low values 0.974 | locus YOR069W, strain VPS5, hits give low values 0.975 | locus YOR136W, strain idh2, hits give low values 1.03 | locus YOR144C, strain elg1, hits give low values 0.992 | locus YOR184W, strain ser1, hits give low values 0.932 | locus YOR316C, strain cot1, hits give low values 0.987 | locus YPL241C, strain CIN2, hits give low values 0.953 | locus YPR119W, strain clb2, hits give low values 0.976 | locus YPR141C, strain kar3, hits give low values 0.981 | locus YPR163C, strain tif3, hits give low values 0.987 | locus YPR167C, strain met16, hits give low values 0.98 | strain wtn01, hits give low values 1.04
